Values joined by “and” are separate entries in the source; they are usually repeats but may differ in a detail not shown here. Identical values can stand only once. About 290 (0.85%) of roughly 34,000 compounds showed an effect of 50% or more. The list comes from a sample in which strong results are over-represented; it also holds similar structures and randomly drawn compounds.
System: Plasmodium falciparum
Experiment: Plasmodium falciparum sporozoite viability assay
Type: functional, organism-based
Design: scale not given: in the data most compounds retested in dose-response had high values

Row | SMILES | Percent Effect (10 mM as filed; unlikely as a test dose) | Percent Effect [%]
1 | CN1CCN(c2cc(CNC(=O)c3ccsc3)ccn2)CC1 | – | 4.114
2 | CN1CCOC(C(=O)Nc2ccc3[nH]nnc3c2)C1 (centres undefined) | -26.35% and -20.34% | –
3 | Cc1cnc(CN(C)C2CCN(Cc3nnc(C4CC4)o3)C2)o1 (centres undefined) | – | 13.1
4 | Cc1nn(C)c(Cl)c1C1CCCN1C(=O)c1cnn(C)c1C1CC1 (centres undefined) | – | 4.376
5 | CNc1ccc(C2CN(c3cc(C)nc(N)n3)CCO2)nc1 (centres undefined) | – | 20.28
6 | CCN(C(=O)c1cnc(-c2ccc3c(c2)OCO3)s1)C1CC1 | -15.93% and -34.81% | –
7 | CS(=O)(=O)NCc1cc(-c2cc(F)cc(F)c2)nc(N2CCCC2)n1 | – | 13.63
8 | COc1ccc(NC(=O)c2cnc(C3CCN(C)CC3)nc2C)cc1 | – | -1.219
9 | CC1=Nc2c(c(=O)[nH]n2C2CCCC2)C(c2ccc(C(=O)O)cc2)S1 (centres undefined) | – | -7.784
10 | CC(=O)N1CCCC1C(=O)NCCOc1cccc(F)c1 (centres undefined) | – | -6.239
11 | CC(=O)N1CCOC(c2ccnc(N(C)C)n2)C1 (centres undefined) | – | 3.741
12 | O=C(c1[nH]nc(C2CC2)c1Cl)N1CCN(C2CC2)C(=O)C1 | 67.53% and 69.62% | –
13 | CSc1ccccc1C(=O)Nc1ccc(OC2CCN(C)CC2)cc1 | 86.05% and 73.83% and 74.05% | –
14 | CNC(=O)Cc1ccc(NC(=O)NC(C)C(C)C)cc1 (centres undefined) | -4.587% and -4.397% and -12.09% | –
15 | O=C(NCC1CC1)[C@H]1C[C@H]2OCC[C@H]2N(Cc2ccoc2)C1 | – | -11.2
16 | CC(C)n1cnc(-c2nc(C(=O)NC3CC3)c3ccccn23)c1 | – | 6.582
17 | CNc1cncc(C2CCCN2C(=O)c2ccc3c(c2)CCC3)n1 (centres undefined) | – | 5.523
18 | Cc1nc(C)n(CC2CCCN(CCOc3ccc(C#N)cc3)C2)n1 (centres undefined) | – | -0.23
19 | O=S(=O)(c1ccccc1)N1CCC[C@]2(C[C@H](OCC3CC3)CO2)C1 | – | -0.3567
20 | O=C(CCc1ccccc1)N1CC(n2cncn2)C1 | – | 7.531
21 | Cc1c(F)cc(C(=O)O)cc1S(=O)(=O)Nc1ccc2c(c1)OCCO2 | 59.81% and 58.05% and 66.51% | –
22 | Oc1nnc(-c2ccccc2)c2sc(N3CCCCC3)nc12 | 60.86% and 56.27% | –

Row | SMILES | Percent Effect (10 mM as filed; unlikely as a test dose) | Percent Effect [%]
23 | CCc1ccc(C(=O)NCc2ccnc(N3CCN(C)CC3)c2)o1 | – | 8.293
24 | O=C(Cn1cc(Cl)cn1)Nc1ccc2c(c1)OCCCO2 | -49.11% and -46.89% | –
25 | CC(C)c1noc(C(C)Nc2nccc(CCC(F)(F)F)n2)n1 (centres undefined) | 1.671% and -0.3266% | –
26 | CCn1c(C)nc2cc(NC(=O)C3CN(C(C)=O)C3)ccc21 | – | -0.5895
27 | Cc1nc(CN2CCC3(CC2)NC(=O)CC3c2cccnc2)cs1 (centres undefined) | – | -8.123
28 | COc1ccc2c(c1)CN(c1cc(N3CCCC3CO)ncn1)CC2 (centres undefined) | – | -18.73
29 | Cn1ccnc1CN1CCN(CC(=O)NCc2cccs2)CC1 | – | 11.24
30 | Cc1ccoc1C(=O)NC1CCN(C(=O)Nc2ccccn2)CC1 | – | 4.048
31 | O=C(O)CC(O)(CC(=O)O)C(=O)O.OC1CCN(Cc2ccnc(-c3cccnc3)n2)CC1 | – | -11.33
32 | Cc1ccccc1C(C(=O)O)N(C)CC1CCOCC1 (centres undefined) | – | -26.36
33 | OC[C@@H]1CCCN1c1ccc(-c2nc(COc3ccccc3)no2)cn1 | – | 3.859
34 | Cc1cnn(CC2CN(Cc3ccccn3)CCO2)c1 (centres undefined) | – | -1.077
35 | COCCN(C)c1ccc(NCc2ccsc2)nc1 | 67.62% and 57.94% | –
36 | CCc1noc(CN(Cc2ccc3c(c2)OCO3)C2CCCC2)n1 | 55.13% and 62.45% and 59.26% | –
37 | Cc1cccc(NC(=O)c2nn(C3CCS(=O)(=O)C3)c3c2CCCC3)n1 (centres undefined) | 27.72% and 25.15% | –
38 | CC(=O)N1N=C(c2cccs2)OC1C(=O)Nc1ccc(C)cc1 (centres undefined) | – | -16.37
39 | O=C(N[C@@H]1CC[C@@H](N2CCCC2)[C@@H]1O)c1cc2ccccc2[nH]1 | – | 4.476
40 | Cc1ccnc(NC(=O)CSCc2cccnc2)c1 | 65.53% and 89.16% | –
41 | CCn1ncc2c1CCCC2NCc1ccc2c(c1)OCCO2 (centres undefined) | 33.22% and 25.15% | –
42 | CN(C)C(=O)NC1COC2(CCN(Cc3ccccc3)CC2)C1.O=C(O)C(F)(F)F (centres undefined) | -6.642% and -9.604% and -2.422% | –
43 | CC(NC(=O)Nc1ccc(OC2CCCC2)cc1)c1nc[nH]n1 (centres undefined) | 68.07% and 85.04% | –
44 | CC(C)NC(=O)c1csc(NC2CC2)n1 | – | -5.904

From ChEMBL document CHEMBL3988442, “University of Dundee, Small-Polar-MMV Screening Library” (2021)
